Assay outcomes: PubChem, several laboratories
The list is not random: actives were taken first. Their share in the collection is about 3.8%.
ERa coact pot: enhancers of ERα–SRC-1 coactivator binding, primary screen, biochemical, TR-FRET, ERα LBD, low estradiol; Estrogen receptor (Homo sapiens), P03372; TR-FRET ERalpha-LBD/SRC-Cy5 coactivator binding, 2 h; 100 = basal binding, no effect; coactivator binding (% of control), % at 25.6 µM; hit rate 1.3% among 86,000; in the data active means activity above about 200%;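 further: binding measured in presence of low estradiol as agonist stimulus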
Target sequence (P03372 whole entry, looked up, the tested form may be a part): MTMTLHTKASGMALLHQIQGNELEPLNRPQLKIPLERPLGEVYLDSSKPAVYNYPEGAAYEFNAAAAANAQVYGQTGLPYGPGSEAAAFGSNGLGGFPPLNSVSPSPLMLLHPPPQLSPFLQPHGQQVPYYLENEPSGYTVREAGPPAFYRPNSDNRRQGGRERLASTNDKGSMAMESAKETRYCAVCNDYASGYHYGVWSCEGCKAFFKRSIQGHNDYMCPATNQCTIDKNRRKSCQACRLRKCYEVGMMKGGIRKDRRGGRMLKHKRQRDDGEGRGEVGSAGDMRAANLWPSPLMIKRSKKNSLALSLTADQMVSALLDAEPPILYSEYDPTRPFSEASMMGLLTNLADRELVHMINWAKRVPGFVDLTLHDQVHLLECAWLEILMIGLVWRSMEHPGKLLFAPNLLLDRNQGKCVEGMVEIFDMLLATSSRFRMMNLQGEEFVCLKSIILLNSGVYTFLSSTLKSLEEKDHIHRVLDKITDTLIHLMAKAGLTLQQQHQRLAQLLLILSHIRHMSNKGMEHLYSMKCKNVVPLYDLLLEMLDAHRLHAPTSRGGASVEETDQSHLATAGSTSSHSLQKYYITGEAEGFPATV
ERb SRC1 inh: inhibitors of ERβ-SRC1 coactivator interaction, primary screen, biochemical, TR-FRET, ERβ LBD, SRC-1 peptide. Estrogen receptor beta (Homo sapiens), Q92731. TR-FRET ER-beta LBD / SRC1-Cy5 peptide binding; receptor agonist-loaded with 1 µM estradiol. inhibition, % at 25.6 µM. hit rate 1.3% among 86,000. AID 633, 2007;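 active means compounds whose percent inhibition of the receptor-coactivator binding signal exceeds about 50% in the single-dose screen, limit read from the data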
hDAT+cocaine: changed hDAT dopamine uptake under cocaine IC80, either direction, primary screen, cocaine antagonist project, cell-based, LLC-PK1 hDAT, [14C]-dopamine uptake, MLSMR; AID 449768, 2010; B-score at 10 µM; hit rate 1.3% among 110,000; Sodium-dependent dopamine transporter (Homo sapiens), Q01959; LLC-PK1 hDAT cells, [14C]-dopamine uptake with cocaine IC80; actives deviate in either direction;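 active means Z score or B-score, a plate-position-corrected score, falls beyond the plate's 99.7% confidence bounds, in either direction; inactive means both scores lie inside the 99.7% bounds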
ERa coact inh: ERα–SRC-1 coactivator interaction inhibitors, primary screen, biochemical, TR-FRET, ERα LBD, estradiol-bound; Estrogen receptor (Homo sapiens), P03372; TR-FRET ER-alpha LBD / SRC-1 peptide; inhibition, % at 25.6 µM; hit rate 1.7% among 86,000; in the data active means inhibition above about 50%
MT1-MMP txn act: MT1-MMP promoter reporter activation – cell-based, luciferase luminescence, primary screen. HT1080 MT1-MMP promoter luciferase reporter, overnight; hits give high values. activation factor at 10 µM. hit rate 0.16% among 86,000. AID 750, 2007;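 active means activation factor of at least 2 for MT1-MMP transcription at 10 µM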
A number is an active result; n = inactive; x = not tested or not shown; [ ] = dose if it differs, or a comment.

SMILES	ERa coact pot	ERb SRC1 inh	hDAT+cocaine	ERa coact inh	MT1-MMP txn act
COc1ccc(-c2noc(CSc3nc(-c4ccccc4)cc(=O)[nH]3)n2)cc1	242[fluorescence artefact?]	n	n	n	n
CC(C)c1nc2oc3c(NCc4cccnc4)ncnc3c2c2c1CCC2	515[fluorescence artefact?]	n	n	n	n
Cc1ccc(S(=O)(=O)Cc2ccc(C(=O)NCc3ccc4c(c3)OCO4)o2)cc1	n	n	n	50.9	n
CCCCNC(=O)C1CCN(Cc2ccc(OCc3ccccc3)cc2)CC1	n	n	n	n	2
C#CCCCC(=S)Nc1ccccc1	x	x	x	x	n
Cc1c(C(=O)NC(C)C)sc2ncn(CC(=O)N3CCC(C)CC3)c(=O)c12	n	n	n	n	n
CCCC(=O)NC(Nc1cccc(C(F)(F)F)c1)C(Cl)(Cl)Cl (stereo not drawn)	x	x	n	x	x
CN(C)S(=O)(=O)c1ccc(C(=O)Nc2nnc(Cc3ccccc3)s2)cc1	n	n	n	n	n
CC(C)N1CCc2c(sc(NC(=O)c3ccc(S(=O)(=O)N4CCOCC4)cc3)c2C#N)C1	n	n	n	n	n
CN(Cc1cc(=O)[nH]c2ccccc12)C(=O)c1ccccc1	n	n	x	n	2.2
COc1ccccc1N1CCN(C(=O)CSc2ncccc2-c2nc3ccccc3[nH]2)CC1	n	n	n	n	n
O=C(CSc1ncccc1C(=O)O)NCc1ccc(F)cc1	n	n	n	n	n
C=CC[C@]12CC=CC(=O)[C@@]1(O)O[C@H](c1ccc(OC)c(OC)c1)[C@H]2C	x	x	n	x	x
CSc1ccc(Cl)c(C(=O)NCc2ccco2)c1	n	n	n	n	n
Cc1noc(C)c1COc1cccc(C(=O)Nc2ccc(OCc3ccccc3)cc2)c1	n	n	n	n	n
COC(=O)[C@@H]1C[C@@]2(O)[C@@H](O)[C@@H](O)[C@@H](O)C[C@H]2N1CC1CC1	x	x	x	x	n
CN1C(C(=O)NCc2ccco2)CC2Cn3c(nc4cc(Cl)c(Cl)cc43)C21 (stereo not drawn)	x	x	n	x	x
COC(C[C@H]1O[C@H]1[C@H](O)COCc1ccccc1)OC	x	x	n	x	x
CCn1c(CCNC(=O)c2ccc(Cl)c(Cl)c2)nnc1SCCOc1ccc(OC)cc1	x	x	n	x	x
Cc1cc2cc(CNC(=O)c3ccc(S(=O)(=O)N4CCOCC4)cc3)ccc2n1C	275.7[fluorescence artefact?]	n	n	n	x
COC(=O)[C@@]1(Cc2ccccc2)[C@H]2c3cc(C(=O)N4CCCC4)n(Cc4ccc(C(F)(F)F)nc4)c3C[C@H]2CN1C(=O)c1ccccc1	x	x	x	x	n
CC(C)(NC(=O)N1CCOCC1)c1cccc(C(C)(C)NC(=O)N2CCOCC2)c1	n	n	n	n	n
Cc1ccc(-c2csc(NC(=O)COC(=O)c3cccc(S(=O)(=O)N4CCOCC4)c3)n2)cc1	n	n	n	n	n
Cc1cc2cc(CNC(=O)Nc3cccc(Cl)c3)ccc2n1C	214.6[fluorescence artefact?]	n	n	n	x
Cc1cc(C)cc(-n2nnnc2SCC(=O)Nc2cccc(NC(=O)c3ccco3)c2)c1	n	n	n	n	n
SMILES	ERa coact pot	ERb SRC1 inh	hDAT+cocaine	ERa coact inh	MT1-MMP txn act
COCCNC(=O)c1ccc(CS(=O)(=O)c2ccc(C)cc2)o1	n	n	n	n	n
CCCC(=O)Nc1ccc(C(=O)Nc2nnc(COCC)s2)cc1	n	n	-7.8	n	n
COC(=O)c1ccc(-n2nnnc2SCC(=O)Nc2ccccc2OC)cc1	n	n	n	58[fluorescence artefact?]	n
O=S1(=O)CCOC[C@H](Cc2ccccc2)N1Cc1ccc(Cl)cc1	x	x	n	x	x
CCOC(=O)C1=C(C)N(CCCC(=O)O)C(=O)NC1c1ccc(C(F)(F)F)cc1 (stereo not drawn)	x	x	n	x	n
Cc1ccc(NC(=O)COC(=O)c2ccc3c(c2)NC(=O)C2CCCN32)cc1 (stereo not drawn)	n	n	n	n	n
O=C(O)c1cccc(S(=O)(=O)Nc2ccc3oc(=O)sc3c2)c1	n	52[fluorescence artefact?]	n	n	n
CCCn1c(=O)c2ccccc2n2c(SCc3cc(=O)n4ccsc4n3)nnc12	n	n	x	50.4	n
O=C(Nc1ccccc1F)C1CCCN(S(=O)(=O)c2cccc3cccnc23)C1 (stereo not drawn)	n	53[fluorescence artefact?]	n	n	n
COC(=O)c1c(NC(C)=O)sc2c1CCCC2	n	n	n	n	n
O=C(N/N=C/c1ccc(Sc2ccccn2)o1)c1cc2ccccc2cc1O	x	x	n	x	x
COc1ccc2oc(=O)c(-c3nnc(NCc4ccco4)s3)cc2c1	n	57.3[fluorescence artefact?]	n	n	n
CC1(C)Cc2c(sc3c4nnnn4c4nnnn4c23)CO1	n	n	n	80	n
CCn1nnnc1SCC(=O)NCc1ccco1	n	n	-8.8	n	n
CN=C(Nc1ccccc1OC)SC1CC(=O)N(c2ccc(C(=O)OC)cc2)C1=O (stereo not drawn)	x	x	2.4	x	x
COc1ccc(-n2nnnc2SCC(=O)Nc2ccc3c(c2)OCCO3)cc1OC	210	n	n	n	n
COc1ccc(S(=O)(=O)N(C)CC(=O)Nc2cccc(C(C)=O)c2)cc1Cl	n	n	n	n	n
COc1nc(-c2ccc(C)cc2)ccc1-c1noc(-c2cccnc2)n1	557.4[fluorescence artefact?]	n	x	n	n
COC(=O)C1(Cc2ccccc2)C=C2C(=C(c3ccccc3)C(=O)C2C)CN1 (stereo not drawn)	x	x	x	x	n
COc1ccc(/C=C(/C#N)c2cccnc2)cc1OC	n	n	n	n	n
Cc1ccc(CN2CCSc3ccc(C(=O)N4CCN(c5ncccn5)CC4)cc32)cc1	378[fluorescence artefact?]	n	n	n	n
COc1nc(-c2ccc(C)cc2)ccc1-c1noc(-c2ccco2)n1	237.2	n	n	n	n
CC(=O)c1ccc(N2CCN(C(=S)Nc3ccccc3)CC2)cc1	x	x	n	x	x
O=C(N/N=C/c1ccc(Br)cc1)c1ccccc1-n1cccc1	n	n	n	n	n
NC(=O)c1ccccc1NS(=O)(=O)c1cccs1	n	n	-3.2	n	n
O=C(NCc1ccccc1)c1onc(CSc2ccccc2)c1C(=O)NCc1ccccc1	x	x	1.6	x	x
COc1ccc(N2Cc3cccc(C(=O)N4CCN(C(=O)c5ccco5)CC4)c3C2=O)cc1	n	68	n	71	n
Nc1ncnc(Nc2ccccc2C(F)(F)F)n1	666[fluorescence artefact?]	n	n	n	n
COc1ccc(C)cc1NC(=O)c1cnc2scc(C)n2c1=O	216[fluorescence artefact?]	n	n	n	n
NS(=O)(=O)c1ccc(CCNC2CC(=O)N(Cc3ccccc3)C2=O)cc1 (stereo not drawn)	n	n	n	n	n
